# Screening results (PubChem)
# Most compounds without a hit are left out; they make up all but 17% or so of the library.
# HT1080 IDH1KD tx = qHTS for induction of synthetic lethality in tumor cells producing 2HG: qHTS for the HT-1080-IDH1KD cell line | Potency, µM (series often up to 46.1 µM), for the others: at the top dose activity, negative = toxicity, actives largely listed as cytotoxic | actives 2% (n = 360,000) | AID 686971, 2013 | HT-1080 IDH1 knockdown viability, ATP luminescence, 48 h;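 further: 0% = DMSO wells and -100% = cell-free medium wells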
#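 Viability of IDH1-knockdown HT-1080 fibrosarcoma cells was assessed by CellTiter-Glo after 48 h at 37 °C with titrated compound; concentration-effect curves were classified by fit quality and response size.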
# HT1080-NT tox = qHTS for induction of synthetic lethality in tumor cells producing 2HG: qHTS for the HT-1080-NT fibrosarcoma cell line | HT-1080-NT fibrosarcoma viability, CellTiter-Glo ATP luminescence, 48 h | Potency, µM (top dose mostly 46.1 µM), inactives show at the highest dose activity, negative = less viability, most hits filed as cytotoxic | actives 1.6% (n = 360,000);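 further: NT is the 2HG producing partner of a matched IDH1 knockdown line; 0% = DMSO-treated cells and -100% = media-only wells without cells; nearly all actives have a fitted effect of over 55% in size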
#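 A 48-hour cytotoxicity screen used HT-1080-NT cells plated 2 hours before compound delivery. ATP-based CellTiter-Glo luminescence measured viability, normalized to DMSO and no-cell controls.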
# DT40 TDP1 CPT = qHTS for Inhibitors of human tyrosyl-DNA phosphodiesterase 1 (TDP1): qHTS in cells in presence of CPT. chicken DT40 Tdp1-/-;hTDP1 cells + 20 nM CPT, ATP luminescence, 48 h. Potency, µM (titrated, usually from 46.2 µM), for the others: at the top dose activity change, negative = growth inhibition, most hits filed as inhibitors. actives 12% (n = 420,000). AID 686979, 2013; further: on the % scale 0 is the no-effect control and ±100 the full control effect; nearly all actives have a fitted effect of over 55% in size
#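 Cell growth measured by CellTiter-Glo luminescence after a minimum 48 h, 37 C compound exposure with 20 nM CPT in Tdp1-knockout DT40 cells stably expressing hTDP1, seeded 400/well; qHTS titration format.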
# HepG2 viability = qHTS for Inhibitors of TGF-b: Cytotox Counterscreen; HepG2 CAGA-GFP viability, ATP luminescence, 18 h; Potency, µM (series often up to 46.1 µM), inactives show at the top dose activity change, negative = cytotoxicity, usual class: cytotoxic; actives 0.76% (n = 410,000)
#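 HepG2 CAGA-GFP cells (1000/well, DMEM with 1% FBS) received compound, then TGF-beta at 500 pg/mL final, and were incubated 18 hours at 37 degrees C. Viability was read by CellTiter-Glo luminescence. Media-only wells were set as complete cell-killing and DMSO as no toxicity.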
# DT40 TDP1 no CPT = qHTS for Inhibitors of human tyrosyl-DNA phosphodiesterase 1 (TDP1): qHTS in cells in absence of CPT; Potency, µM (top dose mostly 46.2 µM), for inactives: top-dose activity change, negative = growth inhibition, hits mostly inhibitors; actives 15% (n = 420,000); DT40 Tdp1-/- hTDP1 cells, no CPT, ATP luminescence, 48 h; further: on the % scale 0 is the no-effect control and ±100 the full control effect; nearly all actives have a fitted effect of over 55% in size
#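 Luminescent ATP content (CellTiter-Glo) served as the growth readout. Knockout chicken DT40 cells expressing human TDP1 were exposed to compounds without camptothecin for a minimum 48 hr at 37 °C.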
# TGFb inhibitor = qHTS for Inhibitors of TGF-b; actives 1.2% (n = 410,000); HepG2 CAGA-GFP TGF-b/SMAD3 reporter, GFP fluorescence, 18 h; TGF-beta stimulated, 500 pg/mL final; AID 588855, 2011; Potency, µM (series often up to 46.1 µM), without a hit: at the top dose activity, negative = inhibition, most hits filed as inhibitors; further: on the % scale 0 is the no-effect control and ±100 the full control effect; nearly all actives have a fitted effect of over 65% in size
#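 GFP signal (ex488/em500-530) from TGF-beta-stimulated HEPG2 CAGA-GFP cells, 500 pg/mL final, 18 h at 37 degrees C in DMEM plus 1% FBS, normalized to unstimulated and DMSO-stimulated controls.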
# Active calls of the source: *; ? = inconclusive; . = no result given; ! = a repeat was not active; [ ] = remark or other dose. The call rests on the fitted dose curve; in most records, active means well fitted curve in the direction sought with a large enough effect; inconclusive means small, poorly fitted or top-dose-only effect, or another doubt; inactive means no such curve, though single readings can be large; an effect the other way counts as inactive or inconclusive. Potency means the concentration at half of the fitted maximal effect.
SMILES,HT1080 IDH1KD tx,HT1080-NT tox,DT40 TDP1 CPT,HepG2 viability,DT40 TDP1 no CPT,TGFb inhibitor
COc1cccc(-c2ccc3c(N)c(C(=O)c4ccc(F)cc4)sc3n2)c1,.,.,?,-74%,?,?
CCn1c(COc2ccc(Cl)cc2)nnc1SCc1ccc(C#N)cc1,-2%,-3%,-2%,-11%,?,5%
CCN(CC)C(=O)c1cccc(-c2csc(C(O)c3ccc(F)c(OC)c3)n2)c1 (stereo not drawn),?,1µM*,18µM*,-5%,16µM*,?
CCCCC12CN3CC(C)(CN(C1)C31C(=O)N(C)c3ccc(C)cc31)C2=O (stereo not drawn),-3%,-6%,-28%,-14%,?,-11%
O=C(O)CCCN=CC1=C(O)CNC1=O,16%,18%,?,2%,-16%,-28%
CCCCNC(=O)Cn1c(SCc2ccccc2C)nc2ccncc21,.,.,-11%,12%,?,-5%
C=CCn1c(C)nnc1SCC(=O)Nc1ccccc1C(=O)NC1CC1,5%,2%,-4%,7%,-2%,-2%
Cc1c(C#N)c(NC(=O)C(C)C)n(Cc2ccccc2)c1C,4%,-1%,-4%,3%,21%,0%
CC(=O)NC(C)c1cc(Cl)c2cccnc2c1O (stereo not drawn),.,.,.,8.9µM*,.,7.1µM*
O=C(CSc1nnc(NC(=O)C2CC(=O)N(c3ccc(F)cc3)C2)s1)NC1CCCC1 (stereo not drawn),24%,9%,9%,0%,4%,-5%
COc1cccc(NC(=S)NC2CC(C)CC(C)(C)C2)c1 (stereo not drawn),-16%,-15%,21µM*,-77%,23µM*,?
CN(Cc1cn(C)nc1-c1ccccc1F)CC1CCCCO1 (stereo not drawn),9%,3%,-9%,7%,-1%,19%
CC1S/C(=N/N=C/c2ccco2)N(Cc2ccccc2)C1=O (stereo not drawn),-19%,5%,?,-14%,9.2µM*,-8%
CCc1nnc(NC(=O)Nc2ccccc2OC)s1,2%,1%,-18%,-22%,-3%,-5%
CC1CCCN(c2cc3c(cc2F)c(=O)c(S(=O)(=O)c2cccc(Cl)c2)cn3C)C1 (stereo not drawn),.,.,?,6%,23µM*,9%
O=C(O)Cc1cn(-c2ccccc2)nc1-c1ccccc1,15%,15%,3%,-7%,-20%,-15%
COc1ccccc1NC(=O)N(C)C[C@H]1OCc2cnnn2CCCC(=O)N([C@H](C)CO)C[C@@H]1C,0%,1%,-23%,-7%,-16%,3%
CCOC(=O)C1=CC[C@@H](c2cc(OC)c(OC)c(OC)c2)N(S(=O)(=O)c2ccc(C)cc2)[C@H]1C(=O)OCC,7%,15%,26µM*,-18%,?,-9%
Cc1ccc(-c2nnc(Nc3ccc(Cl)cc3)c3ccccc23)cc1S(=O)(=O)N1CCOCC1,.,.,13µM*,1%,3.7µM*,?
O=C(NCc1ccccn1)c1cccc(S(=O)(=O)Nc2ccc(F)cc2)c1,4%,5%,-28%,-2%,-29%,0%
CCCc1c(OCCCOc2ccc(OCC(=O)O)cc2)ccc(CC=O)c1O,.,.,8%,.,-4%,.
Cc1ccccc1-c1ocnc1C(=O)Nc1ccccc1NC(=O)c1ccccn1,?,3.7µM*,?,-77%,?,11µM*
O=C(NCCc1ccccn1)c1c(-c2ccsc2)sc2ccccc12,2%,-3%,?,-5%,?,-25%
O=C(c1cc2ccccc2oc1=O)N(Cc1cccs1)Cc1cccs1,-7%,-15%,?,-3%,23µM*,2%
C=CCN1C(=O)C(O)(CC(=O)c2ccco2)c2cc(Br)ccc21 (stereo not drawn),?,?,2.3µM*,2%,5.2µM*,?
SMILES,HT1080 IDH1KD tx,HT1080-NT tox,DT40 TDP1 CPT,HepG2 viability,DT40 TDP1 no CPT,TGFb inhibitor
COc1ccc(Oc2ncc3ncc(=O)n(-c4ccc(OC)cc4)c3n2)cc1,.,.,-5%,.,-26%,.
c1ccc(-c2onc(-c3ccco3)c2-c2ccc3c(c2)OCO3)cc1,12%,-3%,10µM*!,-33%,11µM*!,?
CC(C)(C)c1cc(C(F)(F)F)n2ncc(-c3ccccc3)c2n1,-11%,-22%,-13%,3%,?,-2%
O=C(NCCc1ccccc1)c1sc2ncccc2c1-n1cccc1,.,.,26µM*,-16%,?,?
COc1ccc(Br)cc1CNC(=O)CCC(=O)N1CCSc2ccccc21,4%,13%,?,1%,21µM*,?
CCOC(=O)c1c(NC(=O)C2c3ccccc3Oc3ccccc32)sc(C)c1C,.,.,?,-3%,21µM*,-12%
CC(C)c1ccc2oc(-c3ccc(NC(=O)c4cccc(Br)c4)cc3)nc2c1,.,.,?,-39%,?,-24%
CC(C)Oc1ccc(CN2CCCC(CO)(Cc3ccccc3)C2)cc1CO (stereo not drawn),-16%,-23%,29µM*,-20%,?,0%
CCn1c(SCc2nc(-c3ccccc3)no2)nnc1-c1ccco1,-2%,4%,-5%,-17%,?,-13%
CCn1cnc2sc(-c3ccccc3)cc2c1=O,2%,14%,-19%,5%,-15%,30%
N#Cc1cccc(-c2cc(NCc3cccnc3)ncn2)c1,.,.,-4%,.,-15%,.
O=C(Nc1cccnc1)c1ccc(Oc2ccccc2)cc1,26µM*,?,23µM*,-43%,?,0%
